Our source for the AC50 and outcome values is PubChem BioAssay (EPA / NIEHS).

Settings in all cases: mRNA level, 48 h; actives raise or lower the signal
Read-out in test [1]: Interleukin 6 Receptor (IL6R), IL6R (gene 3570)
As to the kind of experiment: LTEA_HepaRG_IL6R: Life Technologies and Expression Analysis (LTEA) Assay for Interleukin 6 Receptor (IL6R) using HepaRG (AID 2283510). The gist of the method:
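Concentration-response in human liver HepaRG cells: eight concentrations from 100 uM downward by half-logs, 48 h exposure, 0.5% DMSO vehicle. IL6R mRNA change measured by qRT-PCR and fitted in both directions relative to vehicle.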

Read-out in test [2]: Potassium channel subfamily K member 1 (KCNK1), KCNK1 (gene 3775)
In words: LTEA_HepaRG_KCNK1: Life Technologies and Expression Analysis (LTEA) Assay for Potassium channel subfamily K member 1 (KCNK1) using HepaRG (AID 2283511). The gist of the method: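 Differentiated human HepaRG cells in serum-free induction medium were exposed in duplicate for 48 h to 8 half-log concentrations up to 100 uM in 0.5% DMSO. KCNK1 mRNA was measured by TaqMan qRT-PCR, normalized to ACTB, GAPDH and POLR2A, and fitted bidirectionally versus DMSO.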

Read-out in test [3]: Keratin 19 (KRT19), KRT19 (gene 3880)
In words: LTEA_HepaRG_KRT19: Life Technologies and Expression Analysis (LTEA) Assay for Keratin 19 (KRT19) using HepaRG (AID 2283512). The gist of the method:
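Differentiated HepaRG cells in serum-free induction medium, exposed 48 h in duplicate to 8 half-log concentrations up to 100 uM in 0.5% DMSO. KRT19 mRNA by qRT-PCR, normalized to ACTB, GAPDH, POLR2A; bidirectional fit vs DMSO.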

Read-out in test [4]: JUN Transcription Factor, JUN (gene 3725)
In words: LTEA_HepaRG_JUN: Life Technologies and Expression Analysis (LTEA) Assay for JUN Transcription Factor using HepaRG (AID 2283513). The gist of the method:
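Human HepaRG liver cells receive test chemicals in 0.5% DMSO for 48 h across an eight-point range topping at 100 uM. Expression changes in JUN are scored in both directions against the DMSO vehicle.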

Read-out in test [5]: Lipase C (LIPC), LIPC (gene 3990)
In words: LTEA_HepaRG_LIPC: Life Technologies and Expression Analysis (LTEA) Assay for Lipase C (LIPC) using HepaRG (AID 2283514). The gist of the method: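 Differentiated human HepaRG cells in serum-free induction medium were exposed in duplicate for 48 h to eight concentrations (top 100 uM, half-log steps, 0.5% DMSO). LIPC mRNA was quantified by TaqMan qRT-PCR, normalized to ACTB, GAPDH and POLR2A, with bidirectional fitting versus DMSO.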

Read-out in test [6]: Lipoprotein lipase (LPL), LPL (gene 4023)
As to the kind of experiment: LTEA_HepaRG_LPL: Life Technologies and Expression Analysis (LTEA) Assay for Lipoprotein lipase (LPL) using HepaRG (AID 2283515). Summed up:
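Differentiated human HepaRG cells in serum-free induction medium were exposed in duplicate for 48 h to eight half-log concentrations (top 100 uM) in 0.5% DMSO. LPL mRNA was quantified by TaqMan qRT-PCR, normalized to ACTB, GAPDH and POLR2A.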

Read-out in test [7]: MicroRNA 122 (MIR122), gene 406906
As to the kind of experiment: LTEA_HepaRG_MIR122: Life Technologies and Expression Analysis (LTEA) Assay for MicroRNA 122 (MIR122) using HepaRG (AID 2283516). Note: the transcript read is the microRNA miR-122. The gist of the method: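 HepaRG, 48 h exposure, 8-pt half-log from 100 uM, 0.5% DMSO; TaqMan qRT-PCR; bidirectional fit vs DMSO.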

Read-out in test [8]: matrix metalloproteinase-10 (MMP10), MMP10 (gene 4319)
As to the kind of experiment: LTEA_HepaRG_MMP10: Life Technologies and Expression Analysis (LTEA) Assay for matrix metalloproteinase-10 (MMP10) using HepaRG (AID 2283517). The gist of the method: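 HepaRG, collagen I, ~100,000 cells/well; serum-free induction medium; 48 h exposure, duplicate, 8-pt half-log to 100 uM, 0.5% DMSO. Readout: TaqMan qRT-PCR, normalized to ACTB/GAPDH/POLR2A; bidirectional fit vs DMSO.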

Read-out in test [9]: MYC, MYC (gene 4609)
As to the kind of experiment: LTEA_HepaRG_MYC: Life Technologies and Expression Analysis (LTEA) Assay for MYC using HepaRG (AID 2283518). The gist of the method:
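Differentiated HepaRG cells exposed 48 h in serum-free induction medium to 8 concentrations (top 100 uM, half-log steps; 0.5% DMSO), duplicate. MYC mRNA measured by Fluidigm qRT-PCR, normalized to ACTB, GAPDH, POLR2A; bidirectional fit versus DMSO.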

Read-out in test [10]: matrix metalloproteinase-3 (MMP3), MMP3 (gene 4314)
As to the kind of experiment: LTEA_HepaRG_MMP3: Life Technologies and Expression Analysis (LTEA) Assay for matrix metalloproteinase-3 (MMP3) using HepaRG (AID 2283519). The gist of the method: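 Differentiated human HepaRG cells, plated 48 h on collagen I, were exposed in duplicate for 48 h in serum-free induction medium to eight half-log concentrations up to 100 uM in 0.5% DMSO. MMP3 mRNA was quantified by TaqMan qRT-PCR, normalised to ACTB, GAPDH and POLR2A.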

Read-out in test [11]: Paternally Expressed 10 (PEG10), PEG10 (gene 23089)
In words: LTEA_HepaRG_PEG10: Life Technologies and Expression Analysis (LTEA) Assay for Paternally Expressed 10 (PEG10) using HepaRG (AID 2283520).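 For AC50: PEG10 transcript by qRT-PCR normalised to ACTB GAPDH and POLR2A.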 Summed up:
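Chemicals tested on HepaRG cells for 48 h, highest concentration 100 uM. PEG10 expression assessed by qRT-PCR relative to DMSO control.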

Read-out in test [12]: Protein phosphatase 2A (PPP2R4), PTPA (gene 5524)
In words: LTEA_HepaRG_PPP2R4: Life Technologies and Expression Analysis (LTEA) Assay for Protein phosphatase 2A (PPP2R4) using HepaRG (AID 2283522). The gist of the method: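 Gene-expression endpoint in HepaRG hepatic cells: 48 h treatment across eight half-log concentrations up to 100 uM in 0.5% DMSO. PPP2R4 mRNA by qRT-PCR, normalized to three endogenous control genes.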

Read-out in test [13]: Phosphatase and tensin (PTEN), PTEN (gene 5728)
As to the kind of experiment: LTEA_HepaRG_PTEN: Life Technologies and Expression Analysis (LTEA) Assay for Phosphatase and tensin (PTEN) using HepaRG (AID 2283523). Summed up: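 Differentiated human HepaRG cells, plated 48 h then switched to serum-free induction medium, were exposed in duplicate for 48 h to eight half-log concentrations up to 100 uM in 0.5% DMSO. PTEN mRNA measured by TaqMan qRT-PCR, normalized to ACTB/GAPDH/POLR2A, bidirectional fit versus DMSO.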

Read-out in test [14]: solute carrier (SLC22A1), SLC22A1 (gene 6580)
In words: LTEA_HepaRG_SLC22A1: Life Technologies and Expression Analysis (LTEA) Assay for solute carrier (SLC22A1) using HepaRG (AID 2283524). The gist of the method:
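Human HepaRG cells were plated 48 h, switched to serum-free induction medium, then exposed in duplicate for 48 h to 8-point half-log series from 100 uM in 0.5% DMSO. SLC22A1 mRNA measured by qRT-PCR, normalized to ACTB/GAPDH/POLR2A, fitted bidirectionally versus DMSO.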

Read-out in test [15]: Pyruvate Dehydrogenase Kinase 4 (PDK4), PDK4 (gene 5166)
In words: LTEA_HepaRG_PDK4: Life Technologies and Expression Analysis (LTEA) Assay for Pyruvate Dehydrogenase Kinase 4 (PDK4) using HepaRG (AID 2283525). Summed up:
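Differentiated human HepaRG cells, pre-cultured 48 h, were exposed in duplicate for 48 h in serum-free induction medium to eight half-log concentrations up to 100 uM in 0.5% DMSO. PDK4 mRNA was quantified by qRT-PCR, normalized to ACTB, GAPDH and POLR2A, bidirectional fitting versus DMSO.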

Read-out in test [16]: NAD(P)H dehydrogenase [quinone] 1 (NQO1), NQO1 (gene 1728)
As to the kind of experiment: LTEA_HepaRG_NQO1: Life Technologies and Expression Analysis (LTEA) Assay for NAD(P)H dehydrogenase [quinone] 1 (NQO1) using HepaRG (AID 2283526). The gist of the method:
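Human HepaRG hepatic cells received chemicals for 48 h in serum-free induction medium with 0.5% DMSO, up to 100 uM. Expression was assessed by TaqMan qRT-PCR against housekeeping controls and fitted bidirectionally against DMSO.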

Read-out in test [17]: Nuclear factor erythroid 2-related factor 2 (Homo sapiens) (UniProt Q16236)
In words: LTEA_HepaRG_NFE2L2: Life Technologies and Expression Analysis (LTEA) Assay for Nuclear factor erythroid 2-related factor 2 (NFE2L2) Transcription Factor using HepaRG (AID 2283527).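 Note: TaqMan qRT-PCR transcript level normalised to ACTB GAPDH and POLR2A housekeeping genes.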 The gist of the method: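 Differentiated human HepaRG cells in serum-free induction medium were exposed for 48 h to eight concentrations (top 100 uM, half-log dilutions, 0.5% DMSO), in duplicate. NFE2L2 mRNA was quantified by TaqMan qRT-PCR, normalized to ACTB, GAPDH and POLR2A, with bidirectional fitting versus DMSO.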

Read-out in test [18]: succinate dehydrogenase complex iron sulfur subunit B (SDHB), SDHB (gene 6390)
In words: LTEA_HepaRG_SDHB: Life Technologies and Expression Analysis (LTEA) Assay for succinate dehydrogenase complex iron sulfur subunit B (SDHB) using HepaRG (AID 2283528). Summed up:
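Readout is SDHB transcript level by qRT-PCR, normalised to three housekeeping genes and fitted bidirectionally against 0.5% DMSO vehicle. Human HepaRG cells were treated for 48 h at up to 100 uM.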

Read-out in test [19]: Signal transducer and activator of transcription 3 (Homo sapiens) (UniProt P40763)
As to the kind of experiment: LTEA_HepaRG_STAT3: Life Technologies and Expression Analysis (LTEA) Assay for Signal transducer and activator of transcription (STAT3) using HepaRG (AID 2283529). The gist of the method: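 Differentiated human HepaRG cells in serum-free induction medium were exposed in duplicate for 48 h to eight half-log concentrations up to 100 uM in 0.5% DMSO. STAT3 mRNA was quantified by TaqMan qRT-PCR, normalized to ACTB, GAPDH and POLR2A, and fitted bidirectionally against DMSO.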

The source made the active and inactive calls. Rule for the calls: active = hit-call score of the fitted dose curve at least 0.9, where 1 is the maximum; inactive = score below 0.9.

Signal transducer and activator of transcription 3 (Homo sapiens), sequence (P40763 whole entry, looked up): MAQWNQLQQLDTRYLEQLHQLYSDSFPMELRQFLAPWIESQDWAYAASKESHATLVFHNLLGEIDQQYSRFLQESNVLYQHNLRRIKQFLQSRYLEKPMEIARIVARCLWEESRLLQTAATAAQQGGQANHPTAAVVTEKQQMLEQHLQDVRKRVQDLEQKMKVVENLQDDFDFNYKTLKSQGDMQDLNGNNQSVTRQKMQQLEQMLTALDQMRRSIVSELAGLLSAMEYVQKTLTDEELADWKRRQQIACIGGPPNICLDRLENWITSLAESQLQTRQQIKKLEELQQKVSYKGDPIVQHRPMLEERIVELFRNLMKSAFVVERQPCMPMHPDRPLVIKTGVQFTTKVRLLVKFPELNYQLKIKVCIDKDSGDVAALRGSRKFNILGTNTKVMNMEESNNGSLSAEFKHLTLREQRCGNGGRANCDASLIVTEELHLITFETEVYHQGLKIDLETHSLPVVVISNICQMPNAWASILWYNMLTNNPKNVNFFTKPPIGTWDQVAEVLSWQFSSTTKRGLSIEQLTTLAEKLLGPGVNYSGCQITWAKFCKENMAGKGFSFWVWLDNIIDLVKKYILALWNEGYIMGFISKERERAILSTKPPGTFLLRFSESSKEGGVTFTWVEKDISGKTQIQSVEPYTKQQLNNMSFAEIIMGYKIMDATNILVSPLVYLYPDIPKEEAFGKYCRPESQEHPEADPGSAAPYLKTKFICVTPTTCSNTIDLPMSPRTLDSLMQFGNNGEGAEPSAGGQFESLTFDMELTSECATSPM
Nuclear factor erythroid 2-related factor 2 (Homo sapiens), sequence (Q16236 whole entry, looked up): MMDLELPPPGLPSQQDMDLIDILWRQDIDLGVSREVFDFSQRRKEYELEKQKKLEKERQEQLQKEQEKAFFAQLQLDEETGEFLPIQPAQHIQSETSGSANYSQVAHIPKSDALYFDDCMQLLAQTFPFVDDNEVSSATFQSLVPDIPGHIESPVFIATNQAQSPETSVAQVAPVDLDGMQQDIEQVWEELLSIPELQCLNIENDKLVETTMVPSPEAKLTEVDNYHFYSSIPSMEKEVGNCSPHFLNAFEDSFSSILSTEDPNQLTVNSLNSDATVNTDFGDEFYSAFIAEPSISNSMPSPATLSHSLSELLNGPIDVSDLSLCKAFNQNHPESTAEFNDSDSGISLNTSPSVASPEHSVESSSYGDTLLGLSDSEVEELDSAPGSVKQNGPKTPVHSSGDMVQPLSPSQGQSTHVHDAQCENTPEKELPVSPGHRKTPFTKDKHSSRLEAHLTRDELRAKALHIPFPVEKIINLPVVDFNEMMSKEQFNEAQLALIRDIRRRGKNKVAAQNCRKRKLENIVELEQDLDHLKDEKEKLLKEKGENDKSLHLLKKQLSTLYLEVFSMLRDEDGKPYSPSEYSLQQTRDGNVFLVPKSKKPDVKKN

As to `COC(=O)c1c(C(F)F)nc(C(F)(F)F)c(C2=NCCS2)c1CC(C)C`, in [1], the AC50 was 12.2 µM (active). Moreover, the result in test [2], in test [3], in test [4], in test [5], in test [6] and in test [7] was inactive. In addition, the call in test [8], in test [9], in test [10], in test [11], in [12] and in test [13] was inactive. In addition, the outcome in test [14], in test [15], in test [16], in test [17], in test [18] and in test [19] was inactive.
As for `O=c1n(Cl)c(=O)n(Cl)c(=O)n1Cl`, the outcome in test [1], in [2], in [3], in test [4], in test [5] and in test [6] was inactive. Besides, the outcome in test [7], in test [8], in test [9], in test [10], in test [11] and in test [12] was inactive. For the same compound, the compound was classed as inactive in test [13], in test [14], in test [15], in [16], in [17] and in test [18]. Further, in test [19], the compound was classed as inactive.
On to `CC(C)Nc1nc(Cl)nc(NC(C)C)n1`, for which the outcome in test [1], in [2], in [3], in test [4], in [5] and in [6] was inactive. In addition, the call in [7], in [8], in [9], in [10], in [12] and in test [13] was inactive. Moreover, the result in test [14], in test [15], in [16], in test [17], in test [18] and in test [19] was inactive. Moreover, the AC50 in test [11] was 27.2 µM (active).

The AC50 is the midpoint of the concentration-response curve, whichever way the signal moves.
